Results on 36 compounds are retold here after the supplement of paper PMC8183993.

Structures can show the parent of a compound that is named as a salt. ± gives the standard deviation of the averaged measurements. In all, about 3,200 compounds were measured (“nuclei count (viability) relative to DMSO”: median about 99, lowest 2% from about 16 on). Many of the other results were omitted from the sample, so the lowest values are more common in it than they were.

In the test the test system is U2OS. Description: nuclei count (viability) relative to DMSO (% of DMSO); higher = more viable cells. As to conditions: 10 µM; 24 h. As to the method:
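Primary image-based screen in U2OS cells: compounds at 10 uM for 24 h, then a 1 h o-propargyl-puromycin (OPP) pulse, click labelling, and high-throughput microscopy. Mean cytoplasmic OPP intensity and nuclei count were normalised to DMSO wells within each plate (DMSO = 100) and averaged over triplicate plates.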
The compound `Oc1ccc2c3c1O[C@H]1c4[nH]c5c(c4C[C@@]4(O)[C@@H](C2)N(CC2CC2)CC[C@]314)C[C@@]1(O)[C@H]2Cc3ccc(O)c4c3[C@@]1(CCN2CC1CC1)[C@H]5O4` [nor-Binaltorphimine dihydrochloride] gave a nuclei count of 99.1. Consider `O=C1/C(=C/c2ccccc2)C[C@@]2(O)[C@H]3Cc4ccc(O)c5c4[C@@]2(CCN3CC2CC2)[C@H]1O5` [BNTX maleate], for which the nuclei count came to 3.38.

Compound `O=C1CC[C@@]2(O)[C@H]3Cc4ccc(O)c5c4[C@@]2(CCN3CC2CC2)[C@H]1O5` [Naltrexone hydrochloride dihydrate] came in with a nuclei count of 105. Under `CCN(CC)CCO[C@H]1CC[C@@]2(C)C(=CC[C@@H]3[C@@H]2CC[C@]2(C)C(=O)CC[C@@H]32)C1` stands 97; under `CC(=O)O[C@H]1CC[C@@]2(C)C(=CC[C@@H]3[C@@H]2CC[C@]2(C)C(=O)CC[C@@H]32)C1` [Dehydroisoandosterone 3-acetate], 96.3; under `C[C@@H]1CC[C@@]2(OC1)O[C@H]1C[C@H]3[C@@H]4CC=C5C[C@@H](O[C@@H]6O[C@H](CO)[C@@H](O[C@@H]7O[C@@H](C)[C@H](O)[C@@H](O)[C@H]7O)[C@H](O)[C@H]6O[C@@H]6O[C@@H](C)[C@H](O)[C@@H](O)[C@H]6O)CC[C@]5(C)[C@H]4CC[C@]3(C)[C@H]1[C@@H]2C` [Dioscin (Collettiside III)], 9.01. The same measure for `CO[C@@H]1[C@H](OC(=O)NC(=O)CCl)CC[C@]2(CO2)[C@H]1[C@@]1(C)O[C@@H]1CC=C(C)C`: 92.6. Turning to `Cc1onc(O)c1C[C@H](N)C(=O)O`, the nuclei count worked out at 102. As to `CCC(=O)CCCCC[C@@H]1NC(=O)[C@H]2CCCCN2C(=O)[C@H]([C@@H](C)CC)NC(=O)[C@H](Cc2cn(OC)c3ccccc23)NC1=O` [Apicidin], the nuclei count worked out at 54.1 ± 37. `CN(C(=O)Cc1ccccc1)C(CN1CCCC1)c1ccccc1` (stereo unspecified) [N-MPPP Hydrochloride] yielded a nuclei count of 87.9. `O=C1NC(=O)c2c1c1c3ccccc3n3c1c1c2c2ccccc2n1[C@H]1CC[C@@H]3O1` returned a nuclei count of 60.9. `CN[C@@H]1C[C@H]2O[C@@](C)([C@@H]1OC)n1c3ccccc3c3c4c(c5c6ccccc6n2c5c31)C(=O)NC4` [Staurosporine]: the nuclei count was 10.1. In turn, `O=C1CN=C(c2cccc(Br)c2)c2oc3ccccc3c2N1` registered a nuclei count of 78.5. `Clc1ccccc1C(c1ccccc1)(c1ccccc1)n1cccn1`: the nuclei count is 102. Under `CC(C)(c1ccc(OCC2CO2)cc1)c1ccc(OCC2CO2)cc1` (stereo unspecified) stands 86.6 ± 6.1; under `CCN1C[C@]2(COC(=O)c3ccccc3N3C(=O)C[C@H](C)C3=O)CC[C@H](OC)[C@@]34[C@@H]5C[C@H]6[C@H](OC)[C@@H]5[C@](O)(C[C@@H]6OC)[C@](O)([C@@H](OC)[C@H]23)[C@@H]14` [Methyllycaconitine citrate], 109; under `CC(=O)N1CC[N+](C)(C)CC1` [4-Acetyl-1,1-dimethylpiperazinium iodide], 103.

Regarding `COc1cc([C@@H]2c3cc4c(cc3[C@H](O)[C@H]3COC(=O)[C@H]23)OCO4)cc(OC)c1OC` [Podophyllotoxin], the nuclei count came to 15.6.

Consider `CC(C(=O)OC1CC2CCC(C1)N2C)c1ccc(Br)cc1` (stereo unspecified) [PG-9 maleate], for which the nuclei count was determined as 98.8. Consider `O=C1Nc2cc(Cl)c(Cl)cc2N2CCNCC12` (stereo unspecified), for which the nuclei count is 95.9. Take `CC12NC(Cc3ccccc31)c1ccccc12` (single isomer, unassigned; (+)) [(+)-MK 801 maleate]: the nuclei count turned out to be 94.2. The same measure for `O=C(CCCN1CCC2(CC1)C(=O)N(Cc1cccc(F)c1)CN2c1ccccc1)c1ccc(F)cc1` [3'-Fluorobenzylspiperone maleate]: 29.4. In turn, `COc1ccc(C[C@H]2NC[C@H](O)[C@H]2OC(C)=O)cc1` [Anisomycin] yielded a nuclei count of 12.5 ± 8.3. The compound `CC(C)n1cnc2c(C(=O)N[C@H]3CN4CCC3CC4)cc(Cl)cc21` showed a nuclei count of 96.2. In turn, `CCCCC/C=C\C/C=C\C/C=C\C/C=C\CCCC(=O)Nc1ccc(O)cc1` displayed a nuclei count of 97. The compound `COc1cc2c(cc1O)C(CCc1ccc(Cl)cc1)N(C)CC2` (stereo unspecified) displayed a nuclei count of 104. In turn, `CC1(C)CCCC(C)(C)N1[O]` showed a nuclei count of 91.7. Under `CC(C)(Cc1c[nH]c2ccc(Cl)cc12)NCCOc1ccccc1OCC1CC1` stands 11.3. For the compound `N#CC(C#N)=Cc1ccc(O)cc1` [Tyrphostin 8], the nuclei count was 102. As to `COc1ccc(C(=O)c2c(C)n(CCN3CCOCC3)c3cc(I)ccc23)cc1`, the nuclei count is 80.

As for `C[CH2][Hg][S]c1ccccc1C(=O)[O-].[Na+]` [Thimerosal], the nuclei count is 5.97. With `CC(=O)C1=C(O)[C@@H]2[C@H]3c4c[nH]c5cccc(c45)C[C@H]3C(C)(C)N2C1=O` [Cyclopiazonic Acid], the nuclei count was 90.3.

`CC(=O)C1=C(O)[C@@H]2[C@H]3c4c[nH]c5cccc(c45)C[C@H]3C(C)(C)N2C1=O` [Cyclopiazonic acid]: the nuclei count stood at 75.5. Consider `CC(C)(O)[C@H]1O[C@H]2CC[C@@]3(C)[C@@](O)(CC[C@H]4Cc5c([nH]c6ccccc56)[C@@]43C)C2=CC1=O` [Paxilline], for which the nuclei count is 91.2 ± 11. With `CN1C(=O)[C@]23CC4=CC=C[C@H](O)[C@H]4N2C(=O)[C@@]1(CO)SS3` [Gliotoxin], the nuclei count was 36. For `Cc1ccc(C[N+](C)(C)C)o1` [5-Methylfurmethiodide], the nuclei count came out at 91.6.
